Source: PubChem BioAssay (several laboratories)
CRFR2-BP antag: CRF-BP/CRF-R2 complex antagonism | HEK293 CRF-R2/CRF-BP, CRF-induced calcium fluorescence | inhibition, % at 11.8 µM | 350,000 compounds, 0.59% hits;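 active = inhibition of the ligand-induced calcium signal above about 50% at the single tested concentration, limit read from the data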
cardiac RTF act: cardiac RTF calcium sensitization. P19429+P45379. IANBD-labeled TnC RTF fluorescence at EC20 calcium; 0% EC20 calcium, 100% full calcium. activation, % at 7.2 µM. 340,000 compounds, 0.24% hits. AID 493008;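 active = activation above the mean over all tested compounds plus 3 SD, cut at about 30% in these data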;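 also: rise in fluorescence read as greater calcium sensitivity of cardiac thin filaments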
CRFR2-BP ag: CRF-BP/CRF-R2 complex agonism | HEK293 CRF-R2/CRF-BP, calcium dye fluorescence (FLIPR); percent of saturating CRF peptide response | activation, % at 13.2 µM | 350,000 compounds, 0.46% hits | AID 588473;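 active = activation of at least 50%, plus an integration ratio under a set limit after plate pattern correction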;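 also: plate controls were neutral control wells without compound for no effect and CRF at EC100 for full effect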
Cardiac RTF inh: cardiac RTF calcium desensitization; P19429+P45379; IANBD-labeled cardiac RTF, Ca2+ fluorescence; inhibition, % at 7.15 µM; 340,000 compounds, 0.12% hits; AID 493244;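 active = inhibition above the mean inhibition of all tested compounds plus 3 SD, cut at about 17% in these data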;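 also: assay run at fixed EC70 calcium of 1.6 mM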
RTF Ca inh conf: cardiac RTF calcium sensitivity inhibition, confirmation; shares compounds with Cardiac RTF inh; reconstituted cardiac thin filaments, calcium sensitivity fluorescence; inhibition, % at 7.15 µM; 360 compounds, 8% hits; AID 504635; in the data active = inhibition above about 18%
Numbers without * were called inactive. In the library only some 1.3% were active in any assay of this set; here they are far more common.

How did NS(=O)(=O)c1cc(C(=O)N=Nc2c(O)[nH]c3ccccc23)ccc1Cl do in these assays?
CRFR2-BP antag: 3; cardiac RTF act: -3; CRFR2-BP ag: -2; Cardiac RTF inh: -2

What do the screens show for `CCOc1cc(/C=N/NC(=O)c2ccc(-c3csc(Nc4ccc(C)cc4)n3)cc2)ccc1OCC(=O)O`?
CRFR2-BP antag: -8; CRFR2-BP ag: 1

Results for CCOC(=O)c1cc(COc2cc(Cl)cc(Cl)c2)on1 ?
CRFR2-BP antag: 5; CRFR2-BP ag: 0

Results for Cc1cc(C)n2nc(N)c(N=Nc3ccc(Cl)cc3)c2n1 ?
CRFR2-BP antag: 16; cardiac RTF act: -7; CRFR2-BP ag: -8; Cardiac RTF inh: 10

What do the screens show for `COc1cc(CC(=O)O)ccc1O`?
CRFR2-BP antag: 16; cardiac RTF act: -1; CRFR2-BP ag: -3; Cardiac RTF inh: 18*; RTF Ca inh conf: -3

How did O=C1NC(=S)S/C1=C\C=C\c1ccc([N+](=O)[O-])o1 do in these assays?
CRFR2-BP antag: -52; cardiac RTF act: -11; CRFR2-BP ag: 48; Cardiac RTF inh: 31*; RTF Ca inh conf: 20*

How did CC(=O)Nc1nnc(SCC(=O)NC(C)(C)C)s1 do in these assays?
CRFR2-BP antag: -8; cardiac RTF act: 2; CRFR2-BP ag: 1; Cardiac RTF inh: 4

What do the screens show for `Cc1cc(C(=O)CN2C(=O)NC3(CCCC3)C2=O)c(C)n1-c1ccc2c(c1)OCO2`?
CRFR2-BP antag: 35; cardiac RTF act: 4; CRFR2-BP ag: 1; Cardiac RTF inh: 10

What do the screens show for `CCn1ncc(/C=C2/SC(=S)NC2=O)c1C`?
CRFR2-BP antag: -4; cardiac RTF act: 0; CRFR2-BP ag: -2; Cardiac RTF inh: 19*; RTF Ca inh conf: -5

What do the screens show for `O=C1CCCC2=C1C(c1ccc(Br)cc1)c1c([nH]c(=S)[nH]c1=O)N2` (stereo not given)?
CRFR2-BP antag: 13; cardiac RTF act: -3; CRFR2-BP ag: -2; Cardiac RTF inh: -6

How did CC1=C(C(=O)OCC(C)C)C2(O)C(=O)c3ccccc3C2(O)N1 (stereo not given) do in these assays?
CRFR2-BP antag: -13; cardiac RTF act: 2; CRFR2-BP ag: 0; Cardiac RTF inh: 7

Results for COCCn1c(N)c(N(Cc2ccccc2)C(=O)COc2ccccc2F)c(=O)[nH]c1=O ?
CRFR2-BP antag: -4; cardiac RTF act: -6; CRFR2-BP ag: 2; Cardiac RTF inh: 19*; RTF Ca inh conf: -5

Results for N#CCCn1nc(-c2ccccc2)c2ccccc2c1=O ?
CRFR2-BP antag: 8; cardiac RTF act: -2; CRFR2-BP ag: -2; Cardiac RTF inh: -5

Results for COCCN(C(=O)COC(=O)c1cc2c(s1)CCC2)c1c(N)n(Cc2ccccc2)c(=O)[nH]c1=O ?
CRFR2-BP antag: 7; cardiac RTF act: -27; CRFR2-BP ag: -2; Cardiac RTF inh: 20*; RTF Ca inh conf: 16

Results for CC(C)(C)C(=O)Nc1ncccc1C(O)c1cccc(C(F)(F)F)c1 (stereo not given) ?
CRFR2-BP antag: -10; cardiac RTF act: -10; CRFR2-BP ag: 3; Cardiac RTF inh: 19*; RTF Ca inh conf: -1

What do the screens show for `CCCC(C)NC(=O)c1sc2nc3n(c(=O)c2c1C)CCC3` (stereo not given)?
CRFR2-BP antag: 21; cardiac RTF act: 0; CRFR2-BP ag: -1; Cardiac RTF inh: -3

How did CN(Cc1ccccc1)C(=O)COC(=O)C1CCN(S(=O)(=O)c2cccs2)CC1 do in these assays?
CRFR2-BP antag: -113; CRFR2-BP ag: 9

How did COc1cccc(=O)c2c(C)n(-c3cc(C)cc(C)c3)c(C)c12 do in these assays?
CRFR2-BP antag: 23; cardiac RTF act: 3; CRFR2-BP ag: 11; Cardiac RTF inh: -3

Results for O=C(O)c1ccc(CNC(=O)c2ccccc2NC(=O)c2cccc([N+](=O)[O-])c2)cc1 ?
CRFR2-BP antag: 2; cardiac RTF act: 2; CRFR2-BP ag: 1; Cardiac RTF inh: 18*; RTF Ca inh conf: -4

How did Cc1ccc(Nc2ccc(C(=O)O)cc2N)cc1 do in these assays?
CRFR2-BP antag: 56*; CRFR2-BP ag: -4

What do the screens show for `COc1ccc2c(C)cc(SCC#N)nc2c1`?
CRFR2-BP antag: 7; cardiac RTF act: 8; CRFR2-BP ag: 2; Cardiac RTF inh: -15

Results for C[C@@H]1CN([C@H](C)CO)C(=O)CCCn2nncc2CO[C@@H]1CN(C)C(=O)C1CC1 ?
CRFR2-BP antag: 1; CRFR2-BP ag: -1

How did CCCCNC(=O)CCn1c(=O)c2ccccc2n(Cc2ccc(Cl)cc2)c1=O do in these assays?
CRFR2-BP antag: 7; cardiac RTF act: -3; CRFR2-BP ag: 0; Cardiac RTF inh: -6

How did O=c1[nH]c(=S)[nH]c2c1C(c1ccc(Br)cc1)c1c([nH]c(=S)[nH]c1=O)O2 do in these assays?
CRFR2-BP antag: 12; cardiac RTF act: -51; CRFR2-BP ag: -1; Cardiac RTF inh: 69*; RTF Ca inh conf: 1

What do the screens show for `COc1ccc(CN(C)CC(=O)Nc2ccc(SC(F)F)cc2)cc1OC`?
CRFR2-BP antag: 0; cardiac RTF act: 5; CRFR2-BP ag: 0; Cardiac RTF inh: 20*; RTF Ca inh conf: 3

How did COC(=O)c1cc(NS(=O)(=O)c2ccc(C)c3ccccc23)ccc1N1CCOCC1 do in these assays?
CRFR2-BP antag: 5; cardiac RTF act: 8; CRFR2-BP ag: 0; Cardiac RTF inh: 4

How did O=C(Nc1ccc([N+](=O)[O-])cc1)N1CCCCC1 do in these assays?
CRFR2-BP antag: 10; cardiac RTF act: 0; CRFR2-BP ag: 0; Cardiac RTF inh: 1

Results for COc1ccccc1CN(C)CC(=O)Nc1ccc(Cl)cc1C(F)(F)F ?
CRFR2-BP antag: -8; cardiac RTF act: 3; CRFR2-BP ag: 0; Cardiac RTF inh: 18*; RTF Ca inh conf: -3

What do the screens show for `C[C@H]1CN=C(Nc2ccccc2)N1CCCC1CCCC1`?
CRFR2-BP antag: 0; cardiac RTF act: 1; CRFR2-BP ag: -1; Cardiac RTF inh: 19*; RTF Ca inh conf: -2

How did CCN(CC(=O)Nc1c(F)cccc1F)C(=O)C1CCN(c2ncnc3sc(C)c(C)c23)CC1 do in these assays?
CRFR2-BP antag: -3; cardiac RTF act: 1; CRFR2-BP ag: -3; Cardiac RTF inh: 1

Results for COc1ccc(CN(C)CC(=O)Nc2ccc(N3CCOCC3)cc2)cc1OC ?
CRFR2-BP antag: 16; cardiac RTF act: 3; CRFR2-BP ag: -2; Cardiac RTF inh: 3

How did CCOC(=O)Cc1csc(NC(=O)CN2CCCCC2)n1 do in these assays?
CRFR2-BP antag: 11; cardiac RTF act: -3; CRFR2-BP ag: -2; Cardiac RTF inh: -2

How did O=C(O[C@@H]1OC2COC(=O)c3cc(O)c(O)c(O)c3-c3c(cc(O)c(O)c3O)C(=O)O[C@@H]([C@H]1O)[C@@H]2O)c1cc(O)c(O)c(O)c1 do in these assays?
CRFR2-BP antag: 8; cardiac RTF act: -60; CRFR2-BP ag: 2; Cardiac RTF inh: 130*; RTF Ca inh conf: 167*
